High-throughput results as filed in PubChem.
An excerpt weighted towards active compounds, which were near 7% of everything screened.
KAT2A inh: inhibitors of human GCN5L2 histone acetyltransferase; GCN5L2 HAT assay, ThioGlo1 CoA-SH fluorescence; Q92830; Potency, µM (doses to about 58.9 µM), inactives show at the highest dose activity change, negative = inhibition, most hits filed as inhibitors; hit rate 0.21% among 390,000; also: potency is read from the fitted curve at half-maximal effect; % is scaled to controls: 0 for no effect and ±100 for the full control effect
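qHTS, 1536-well. 20nM enzyme, pH 7.5 HEPES/EDTA/Tween-20 buffer; 15 min compound preinc., RT. Start: 75uM H3(1-25), 70uM AcCoA, 50uM ThioGlo1. Read Ex340/Em540 at t=0 (autofluorescence flag) and t=20 min.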
PLK1 PBD inh: blocks phosphopeptide binding to human PLK1 polo-box domain; P53350; Plk1 PBD binding of FITC phosphopeptide, fluorescence polarization; Potency, µM, for the others: max response, negative = inhibition, actives largely listed as inhibitors; hit rate 2.8% among 360,000; also: potency is read from the fitted curve at half-maximal effect; series mostly up to about 57 µM; % is scaled to controls: 0 for no effect and ±100 for the full control effect; nearly all actives have a fitted effect of over 65% in size
PI5P4K alpha inh: inhibitors of human PI5P4K alpha. P48426. PI5P4Kalpha enzyme, ADP-Glo luminescence, 60 min; hits give low values. max response, %. hit rate 1.2% among 330,000; active = max response of -50% or lower; inconclusive = between -30% and -50%; inactive = -30% or higher; also: value at the top dose of about 77 µM; % is scaled to controls: 0 for no effect and ±100 for the full control effect
Target sequence (P48426 whole entry, looked up): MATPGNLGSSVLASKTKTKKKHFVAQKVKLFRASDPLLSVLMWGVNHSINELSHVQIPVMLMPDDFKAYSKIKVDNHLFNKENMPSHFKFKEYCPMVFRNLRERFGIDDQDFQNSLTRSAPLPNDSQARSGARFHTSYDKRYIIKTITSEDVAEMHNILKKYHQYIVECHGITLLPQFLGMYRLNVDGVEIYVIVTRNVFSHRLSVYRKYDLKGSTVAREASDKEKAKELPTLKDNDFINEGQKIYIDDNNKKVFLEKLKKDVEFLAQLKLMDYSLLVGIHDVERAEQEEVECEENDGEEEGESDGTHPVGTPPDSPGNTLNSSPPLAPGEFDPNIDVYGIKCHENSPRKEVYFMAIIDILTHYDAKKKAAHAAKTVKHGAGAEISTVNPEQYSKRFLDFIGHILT
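Quantitative HTS of the MLSMR library against PI5P4Kalpha with substrate. ATP added last at 5 microM final; room temperature, 60 minutes. Remaining ATP depleted, ADP converted and read as luminescence.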
BAZ2B block: blocks human BAZ2B | AID 504333 | Potency, µM (titrated, usually from 114 µM), for inactives: at the top dose activity change, negative = inhibition, most hits filed as inhibitors | hit rate 4.4% among 360,000 | AlphaScreen BAZ2B-H3K14Ac peptide displacement | Q9UIF8; also: potency is read from the fitted curve at half-maximal effect; % is scaled to controls: 0 for no effect and ±100 for the full control effect; nearly all actives have a fitted effect of over 60% in size
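AlphaScreen luminescence quantifies BAZ2B engagement of H3K14Ac peptide; the protein and biotinylated peptide are both at 50 nM final, buffer PBS pH 7.4 with 0.01% Tween-20, all steps at room temperature.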
JMJD2A Tudor: inhibitors of human JMJD2A Tudor domain; O75164; AlphaScreen JMJD2A-Tudor / H3K4me3 peptide binding; Potency, µM (doses to about 114 µM), for the others: top-dose activity change, negative = inhibition, hits mostly inhibitors; hit rate 4.4% among 390,000; also: potency is read from the fitted curve at half-maximal effect; % is scaled to controls: 0 for no effect and ±100 for the full control effect; nearly all actives have a fitted effect of over 50% in size
HP1b chromo inh: HP1-beta chromodomain-methylated histone interaction inhibition; AlphaScreen HP1-beta / biotin-H3K9me3 peptide binding; Potency, µM (highest dose often 114 µM), inactives show at the top dose activity change, negative = inhibition, hits mostly inhibitors; hit rate 0.56% among 390,000; AID 540317; also: potency is read from the fitted curve at half-maximal effect; nearly all actives have a fitted effect of over 70% in size
Target sequence (P83916 whole entry, looked up): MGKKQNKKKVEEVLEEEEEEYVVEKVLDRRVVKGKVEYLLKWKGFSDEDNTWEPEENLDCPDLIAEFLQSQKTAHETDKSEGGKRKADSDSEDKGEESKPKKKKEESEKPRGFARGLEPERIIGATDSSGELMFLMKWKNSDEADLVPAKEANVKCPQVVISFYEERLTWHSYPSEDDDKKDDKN
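Compound inhibition of the preformed complex between 50 nM HP1-beta and 50 nM biotinylated H3K9me3 peptide was read by AlphaScreen. Buffer was PBS pH 7.4 with 0.01% Tween-20. Incubations ran 30 min at room temperature, with 10 ug/mL donor/acceptor beads.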
* hit, by the source's call; u = inconclusive; x = not tested or not shown; [ ] = remark or other dose. Unless noted, calls follow the shape of the dose curve; as a rule, active = well fitted curve in the direction sought with a large enough effect; inconclusive = small, poorly fitted or top-dose-only effect, or another doubt; inactive = no such curve, though single readings can be large; an effect the other way counts as inactive or inconclusive.

SMILES | KAT2A inh | PLK1 PBD inh | PI5P4K alpha inh | BAZ2B block | JMJD2A Tudor | HP1b chromo inh
N#C/C(=C\c1c(Cl)cccc1Cl)c1nc2ccccc2o1 | 21.0% | 0.423µM* | 3.8 | -30.3% | -35.1% | -23.3%
c1ccc(-n2cnc3cc(NCc4ccncc4)ccc32)cc1 | 10.6% | -2.6% | -21.3 | u | 56.2µM* | 10.7%
COc1ccc(CCN(C)CCCN2CC(c3ccccc3)CC2=O)cc1OC (configuration not stated) | -8.9% | u | 1.2 | u | 25.1µM* | -8.8%
O=C(NC(=O)c1ccccc1O)c1ccc2c(c1)CCO2 | -9.1% | -11.8% | u | -1.6% | -10.4% | 10.7%
O=[N+]([O-])c1cccc(/C=C2\CCc3cnn(C4CCS(=O)(=O)C4)c32)c1 (configuration not stated) | x | 3.6% | -5.9 | x | x | x
Cc1cc2[nH]c(=S)[nH]c2cc1C | -1.2% | 5.97µM* | u | -7.4% | u | 39.8µM*
COc1ccc(-c2cc3ccc(O)cc3oc2=O)cc1 | 31.6µM* | -4.9% | -0.3 | 13.4% | 16.4% | 44.2%[57 µM]
Cc1ccc(C)c(OCCn2cc(/C=C(\C#N)C(=O)NCC3CCCO3)c3ccccc32)c1 (configuration not stated) | -4.6% | 29.9µM* | 9.4 | -5.4% | u | 2.4%
CC1(C(=O)NCc2cccc3ccccc23)CCN1C(=O)Cc1ccc(-c2ccccc2)cc1 (configuration not stated) | x | -3.7% | 36.7 | x | x | x
CSC1=NCCN1C(=O)c1ccc(S(=O)(=O)N(C)C)cc1 | -14.3% | 26.7µM* | 2.8 | -3.4% | -22.1% | 6.6%
COc1ccc(Cl)cc1NC(=O)c1nnn(CC(=O)Nc2ccc(C)c(C)c2)c1N | -5.1% | -11.5% | -0.8 | -12.6% | -24.3% | 54.9%
O=C(Nc1cc(Cl)ccc1Cl)N1CCCC1 | -9.5% | 8.44µM* | -28.4 | 6.0% | -16.8% | 10.2%
Cc1ccc(-c2cn3nc(-c4ccccc4)c(-c4ccccc4)nc3n2)cc1 | -11.9% | u | -1.5 | 46.2% | 89.9% | 183.7%
COc1ccccc1CNC(=O)C(=O)NCC(c1cccnc1)N1CCN(c2ccccc2)CC1 (configuration not stated) | -8.7% | x | x | -6.7% | -19.7% | 9.6%
CC(C)(C)c1nnc(N/N=C/c2cc(Br)ccc2O)n(N)c1=O | -3.8% | -5.1% | u | 17.8µM* | 22.4µM* | 6.5%
CC1(CCc2ccccc2)NC(=O)N(CC(=O)Nc2ccccc2)C1=O (configuration not stated) | -2.1% | 6.3% | 2.1 | -5.5% | -5.7% | 17.7%
Cc1ccc(C(=O)N/C(=C\c2cccs2)C(=O)NCCCn2ccnc2)cc1C | u | 1.6% | -0.5 | 50.1µM* | u | 13.3%
Cc1cc(NC(=O)CSCc2ccc([N+](=O)[O-])cc2)no1 | 19.3% | -16.4% | 2.0 | -9.3% | -23.7% | 18.1%
NC(=O)c1c(N)sc2c1CCC2 | -16.9% | u | -28.1 | -12.9% | -18.2% | 1.0%
CCN(CC)c1ccc(NC(=S)NC(=O)c2ccco2)cc1 | -1.4% | 21.2µM* | 6.0 | 17.8µM* | 28.2µM* | 44.7µM*
O=[N+]([O-])c1ccccc1N=Nc1ccc(O)cc1O | x | -5.4% | u | x | 56.2µM* | u
COc1ccc(-c2nncnn2)cc1 | 1.4% | -7.5% | 1.0 | 44.7µM* | u | -38.7%
Cc1ccc(NC(=O)CN2C(=O)S/C(=C\c3cc(Cl)c(OCC(=O)O)c(Cl)c3)C2=O)cc1 | -13.4% | 23.8µM* | u | 39.8µM* | 44.7µM* | 20µM*
CCCCCC(=O)Nc1cccc(C2=NOC3(C2)C[C@@H](C(N)=O)N(C(=O)c2cc([N+](=O)[O-])cc([N+](=O)[O-])c2)C3)c1 (some centres not stated) | 15.4% | -5.5% | 5.4 | -31.3% | u | -4.1%
CCOc1ccc(C2c3[nH]c4ccccc4c3CCN2C(=O)Cc2cccc(OCC)c2OCC)cc1 (configuration not stated) | -12.9% | x | x | u | u | -19.2%[57 µM]
SMILES | KAT2A inh | PLK1 PBD inh | PI5P4K alpha inh | BAZ2B block | JMJD2A Tudor | HP1b chromo inh
O=C(NCc1ccccc1Cl)c1cc2c(s1)CS(=O)(=O)C2 | -7.1% | -12.6% | u | -11.7% | -12.8% | 47.2%
O=C(NCc1cccc(Cl)c1)c1ccc(NC(=O)N2CCSc3ccccc32)cc1 | -5.0% | x | x | -12.0% | -9.1% | 28.2%
O=Cc1ccc(C(=O)OCC(=O)NC(=O)Nc2ccccc2F)cc1 | -5.0% | 4.9% | -56.6* | x | -15.2% | 14.0%
CCn1c(C)cc(/C=C2\NC(=O)N(CC(=O)Nc3ccc(F)cc3)C2=O)c1C | -9.1% | 0.5% | 5.9 | u | u | -4.9%
C#CCOCCOCCOCCNc1nc(N2CCOCC2)nc(N2CCN(C(=O)[C@H](Cc3ccc(O)cc3)n3cc([C@@H](N)C(C)CC)nn3)CC2)n1 (some centres not stated) | 0.3% | u | -0.5 | -30.3% | u | 6.8%
O=[N+]([O-])c1cc(N=Nc2ccc3ccccc3c2)ccc1O | u | u | -8.2 | u | u | -17.3%
CCCN1C(=O)CC(=O)N=C1SCC(=O)Nc1ccccc1F | -1.7% | -7.1% | -8.7 | x | 3.2% | 47.5%
O=[N+]([O-])c1ccc2c([N+](=O)[O-])ccc3c2c1CC3 | x | u | -73.7* | x | x | x
COc1ccc(-n2cccc2/C=C/[N+](=O)[O-])cc1 | -10.8% | 26.7µM* | u | 35.5µM* | 44.7µM* | 44.7µM*
CC(C)(C)OC(=O)NCCC(=O)N/N=C/c1cccc2cccnc12 | 2.8% | -1.9% | -5.7 | u | u | 31.9%
Brc1ccccc1OCCCN1CCCCCC1 | -1.5% | 0.3% | 1.2 | u | 1µM* | u
COC(=O)c1ccc2c(=O)n(Cc3ccc4c(c3)OCO4)c(=S)[nH]c2c1 | 29.6% | -10.8% | 1.0 | -3.8% | -10.1% | 45.4%
Nc1ccc(OCCCc2c(N)nc(N)nc2N)cc1 | 13.7% | 2.2% | -16.8 | -34.9% | 56.2µM* | 1.4%
Cc1ccc(N2CCN(c3ccc(C)cc3)C2c2cccnc2)cc1 | -7.3% | 2.0% | x | 35.5µM* | 39.8µM* | u
Cc1ccc(-c2nc(SCC(=O)N(C)C3CCS(=O)(=O)C3)[nH]c2-c2ccc(C)cc2)cc1 (configuration not stated) | -4.1% | -9.8% | x | 50.1µM* | u | -16.8%
COc1ccc(OCC(=O)c2c(O)c3ccccc3oc2=O)cc1 | 2.4% | -22.5% | x | u | 20µM* | 17.8µM*
CCC1(CC)NC(=O)N(CC(=O)Nc2ccc(OCc3ccccc3)cc2)C1=O | 0.9% | 3.7% | 2.6 | x | -18.5% | 22.2%
Cc1ccccc1OCCC(=O)OCC(=O)NC1CCS(=O)(=O)C1 (configuration not stated) | 1.4% | 1.0% | 6.8 | -2.7% | -8.3% | 20.7%
O=C(COc1ccc(Br)cc1)N1CCC(c2ccccc2)C1 (configuration not stated) | -4.4% | -1.1% | 3.7 | 47.3% | 11.7% | 30.9%
